What all share (assay): DAPPL (digital affinity profiling via proximity ligation, sequencing); 10 mM Tris-HCl pH 7.5, 50 mM NaCl, 1 mM DTT, 4% glycerol, room temperature, 30 min; GST-TFs on glutathione beads, 16-mer random dsDNA library, 0.1% formaldehyde crosslink after washing; high values mean tight binding
For assay [1], the target named is T1, FEV (Homo sapiens, UniProt Q99581 1-238).
T1 sequence: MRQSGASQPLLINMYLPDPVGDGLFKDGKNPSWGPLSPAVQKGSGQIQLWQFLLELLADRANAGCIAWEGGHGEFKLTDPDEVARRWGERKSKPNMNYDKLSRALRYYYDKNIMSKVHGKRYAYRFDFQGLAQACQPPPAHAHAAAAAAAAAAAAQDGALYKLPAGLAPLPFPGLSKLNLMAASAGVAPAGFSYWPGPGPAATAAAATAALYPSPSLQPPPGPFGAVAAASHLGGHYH
The settings on record: protein: recombinant; tags: N-terminal GST; dsDNA, one strand shown. Summed up:
(§1)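 Human transcription factors were made in yeast as GST fusions, captured on glutathione beads and barcoded with DNA. With a tag-only sample included, the pool was incubated with 200 nmole of a random double-stranded 16-mer DNA library in Tris/NaCl/DTT/glycerol buffer at room temperature for 30 min, then crosslinked with 0.1% formaldehyde after washing, ligated by proximity, amplified and sequenced. For binding signal, each hexamer's read frequency for a factor is divided by its frequency for the tag-only sample.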

Assay [2] deals with ETV5 (Homo sapiens, UniProt P41161 1-510). The settings on record: protein: recombinant; tags: N-terminal GST; dsDNA, one strand shown. The gist of the method: as §1
Chain of ETV5 (P41161 whole entry): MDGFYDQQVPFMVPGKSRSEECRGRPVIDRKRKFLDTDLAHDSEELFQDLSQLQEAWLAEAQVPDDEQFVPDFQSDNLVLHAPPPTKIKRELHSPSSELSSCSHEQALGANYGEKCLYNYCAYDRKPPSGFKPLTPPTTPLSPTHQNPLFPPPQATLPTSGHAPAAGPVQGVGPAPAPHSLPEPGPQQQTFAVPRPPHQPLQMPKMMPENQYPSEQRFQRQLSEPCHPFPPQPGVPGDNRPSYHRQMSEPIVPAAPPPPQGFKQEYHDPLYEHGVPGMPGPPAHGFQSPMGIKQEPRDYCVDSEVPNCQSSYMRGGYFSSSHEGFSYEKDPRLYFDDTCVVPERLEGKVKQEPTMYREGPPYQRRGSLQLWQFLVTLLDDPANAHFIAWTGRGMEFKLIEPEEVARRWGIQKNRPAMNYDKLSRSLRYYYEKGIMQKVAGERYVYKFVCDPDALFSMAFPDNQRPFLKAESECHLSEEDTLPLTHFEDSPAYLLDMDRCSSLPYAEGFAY
Assay [3] has as its target HSF1 (Homo sapiens, UniProt Q00613 1-529). The settings on record: protein: recombinant; tags: N-terminal GST; chain copies: 3; dsDNA, one strand shown. The gist of the method: as §1
Assay [4] addresses T2, SPIC (Homo sapiens, UniProt Q8N5J4 1-248).
T2 sequence: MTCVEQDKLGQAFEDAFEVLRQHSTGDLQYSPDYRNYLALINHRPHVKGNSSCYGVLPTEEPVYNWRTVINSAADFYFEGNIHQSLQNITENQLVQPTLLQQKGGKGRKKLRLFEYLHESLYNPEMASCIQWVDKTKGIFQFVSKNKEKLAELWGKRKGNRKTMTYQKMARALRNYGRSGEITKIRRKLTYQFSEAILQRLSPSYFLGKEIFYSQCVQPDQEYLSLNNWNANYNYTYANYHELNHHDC
The settings on record: protein: recombinant; tags: N-terminal GST; dsDNA, one strand shown. The gist of the method:
as §1

Assay [5] has as its target ELF4 (Homo sapiens, UniProt Q99607 1-663). The settings on record: protein: recombinant; tags: N-terminal GST; dsDNA, one strand shown. Summed up:
as §1

The target in assay [6] is T3, ELK4 (Homo sapiens, UniProt P28324-2 1-405).
T3 sequence: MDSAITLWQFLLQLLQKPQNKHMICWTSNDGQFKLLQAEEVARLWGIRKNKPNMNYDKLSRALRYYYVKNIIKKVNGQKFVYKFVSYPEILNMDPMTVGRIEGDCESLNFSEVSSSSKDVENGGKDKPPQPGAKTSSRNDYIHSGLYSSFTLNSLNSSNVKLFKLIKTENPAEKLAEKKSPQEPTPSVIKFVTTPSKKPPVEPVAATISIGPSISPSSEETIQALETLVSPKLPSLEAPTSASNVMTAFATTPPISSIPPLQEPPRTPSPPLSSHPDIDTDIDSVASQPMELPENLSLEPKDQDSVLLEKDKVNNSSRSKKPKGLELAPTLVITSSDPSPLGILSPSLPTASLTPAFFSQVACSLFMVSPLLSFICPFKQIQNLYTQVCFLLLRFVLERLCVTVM
The settings on record: protein: recombinant; tags: N-terminal GST; dsDNA, one strand shown. Summed up:
as §1

The target of assay [7] is T4, ETV2 (Homo sapiens, UniProt O00321 1-342).
T4 sequence: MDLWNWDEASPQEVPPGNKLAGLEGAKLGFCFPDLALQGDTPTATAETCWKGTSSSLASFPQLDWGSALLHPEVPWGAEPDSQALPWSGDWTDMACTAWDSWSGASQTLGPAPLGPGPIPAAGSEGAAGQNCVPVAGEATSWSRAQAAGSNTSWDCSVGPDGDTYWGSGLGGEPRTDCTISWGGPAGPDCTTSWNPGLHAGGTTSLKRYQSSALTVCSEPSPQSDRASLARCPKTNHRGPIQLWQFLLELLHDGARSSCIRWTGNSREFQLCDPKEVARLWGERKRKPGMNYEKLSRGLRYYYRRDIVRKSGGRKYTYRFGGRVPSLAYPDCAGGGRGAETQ
The settings on record: protein: recombinant; tags: N-terminal GST; dsDNA, one strand shown. The gist of the method:
as §1

Assay [8] has as its target T5, ELF3 (Homo sapiens, UniProt P78545 1-371).
T5 sequence: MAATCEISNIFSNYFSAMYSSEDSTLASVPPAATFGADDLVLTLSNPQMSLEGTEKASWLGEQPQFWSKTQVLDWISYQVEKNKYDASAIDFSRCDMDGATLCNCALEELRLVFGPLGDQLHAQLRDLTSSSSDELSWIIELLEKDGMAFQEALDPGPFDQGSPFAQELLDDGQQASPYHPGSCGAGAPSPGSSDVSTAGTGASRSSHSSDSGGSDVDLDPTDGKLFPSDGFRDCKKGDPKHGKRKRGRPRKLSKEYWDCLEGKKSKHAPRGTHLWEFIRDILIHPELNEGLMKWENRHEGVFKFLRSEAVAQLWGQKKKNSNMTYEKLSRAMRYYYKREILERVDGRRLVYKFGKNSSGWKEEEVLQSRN
The settings on record: protein: recombinant; tags: N-terminal GST; dsDNA, one strand shown. Summed up:
as §1

Assay [9] addresses CRX (Homo sapiens, UniProt O43186 1-299). The note with it: protein: recombinant; tags: N-terminal GST; dsDNA, one strand shown. Summed up: as §1
The target in assay [10] is ETV1 (Homo sapiens, UniProt P50549 1-477). The note with it: protein: recombinant; tags: N-terminal GST; dsDNA, one strand shown. The gist of the method:
as §1

For assay [11], the target named is T6, ERF (Homo sapiens, UniProt P50548 1-548).
T6 sequence: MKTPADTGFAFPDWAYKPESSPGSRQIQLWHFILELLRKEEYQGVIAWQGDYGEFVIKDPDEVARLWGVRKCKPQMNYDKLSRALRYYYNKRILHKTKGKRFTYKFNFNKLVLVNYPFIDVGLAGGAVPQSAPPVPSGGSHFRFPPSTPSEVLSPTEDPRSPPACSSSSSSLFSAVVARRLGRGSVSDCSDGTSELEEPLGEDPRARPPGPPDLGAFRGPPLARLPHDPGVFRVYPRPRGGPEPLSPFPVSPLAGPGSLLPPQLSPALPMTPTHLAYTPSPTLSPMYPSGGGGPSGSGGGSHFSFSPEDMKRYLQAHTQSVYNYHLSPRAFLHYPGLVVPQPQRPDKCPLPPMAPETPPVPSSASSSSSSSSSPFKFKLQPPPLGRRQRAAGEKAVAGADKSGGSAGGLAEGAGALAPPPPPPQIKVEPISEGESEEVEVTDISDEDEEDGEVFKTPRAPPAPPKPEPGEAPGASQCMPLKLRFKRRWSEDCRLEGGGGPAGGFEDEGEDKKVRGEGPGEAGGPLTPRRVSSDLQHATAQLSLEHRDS
The note with it: protein: recombinant; tags: N-terminal GST; dsDNA, one strand shown. The gist of the method:
as §1

Assay [12] deals with T7, ETV3L (Homo sapiens, UniProt Q6ZN32 1-361).
T7 sequence: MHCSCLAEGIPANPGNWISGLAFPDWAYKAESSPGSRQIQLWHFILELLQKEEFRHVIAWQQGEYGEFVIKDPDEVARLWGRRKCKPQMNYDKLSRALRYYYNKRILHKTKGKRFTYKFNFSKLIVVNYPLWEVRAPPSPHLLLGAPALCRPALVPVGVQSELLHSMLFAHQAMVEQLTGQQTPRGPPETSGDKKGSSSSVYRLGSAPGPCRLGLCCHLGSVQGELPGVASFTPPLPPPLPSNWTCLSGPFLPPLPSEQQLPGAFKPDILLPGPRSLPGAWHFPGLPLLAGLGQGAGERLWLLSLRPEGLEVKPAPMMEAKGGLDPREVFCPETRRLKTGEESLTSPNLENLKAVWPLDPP
The note with it: protein: recombinant; tags: N-terminal GST; dsDNA, one strand shown. Summed up: as §1

The target in assay [13] is T8, ETS2 (Homo sapiens, UniProt P15036 1-469).
T8 sequence: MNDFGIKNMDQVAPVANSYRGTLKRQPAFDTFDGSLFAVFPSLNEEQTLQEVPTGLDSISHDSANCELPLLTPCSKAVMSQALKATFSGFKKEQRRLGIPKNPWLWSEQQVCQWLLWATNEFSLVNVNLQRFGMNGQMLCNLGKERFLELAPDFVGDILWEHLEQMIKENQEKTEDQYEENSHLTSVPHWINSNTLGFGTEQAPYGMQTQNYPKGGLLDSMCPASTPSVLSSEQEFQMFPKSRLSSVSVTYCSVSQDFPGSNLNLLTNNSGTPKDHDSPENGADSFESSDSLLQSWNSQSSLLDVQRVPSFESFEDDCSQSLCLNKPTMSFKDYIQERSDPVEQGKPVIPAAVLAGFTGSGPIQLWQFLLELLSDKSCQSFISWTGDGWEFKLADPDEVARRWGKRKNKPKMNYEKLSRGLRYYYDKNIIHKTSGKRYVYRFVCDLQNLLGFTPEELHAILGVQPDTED
The note with it: protein: recombinant; tags: N-terminal GST; dsDNA, one strand shown. The gist of the method:
as §1

In assay [14] the target is T9, SPDEF (Homo sapiens, UniProt O95238 1-335).
T9 sequence: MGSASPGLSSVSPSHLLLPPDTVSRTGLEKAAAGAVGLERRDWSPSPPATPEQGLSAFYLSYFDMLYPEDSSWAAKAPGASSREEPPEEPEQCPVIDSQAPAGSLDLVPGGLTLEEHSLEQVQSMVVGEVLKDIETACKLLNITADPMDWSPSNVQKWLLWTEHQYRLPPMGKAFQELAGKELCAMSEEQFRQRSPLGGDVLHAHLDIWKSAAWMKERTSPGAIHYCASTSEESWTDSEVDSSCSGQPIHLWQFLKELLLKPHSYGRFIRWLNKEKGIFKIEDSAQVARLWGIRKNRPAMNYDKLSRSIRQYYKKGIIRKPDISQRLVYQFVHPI
The note with it: protein: recombinant; tags: N-terminal GST; dsDNA, one strand shown. The gist of the method:
as §1

Assay [15] addresses T10, ETV7 (Homo sapiens, UniProt Q9Y603 1-341).
T10 sequence: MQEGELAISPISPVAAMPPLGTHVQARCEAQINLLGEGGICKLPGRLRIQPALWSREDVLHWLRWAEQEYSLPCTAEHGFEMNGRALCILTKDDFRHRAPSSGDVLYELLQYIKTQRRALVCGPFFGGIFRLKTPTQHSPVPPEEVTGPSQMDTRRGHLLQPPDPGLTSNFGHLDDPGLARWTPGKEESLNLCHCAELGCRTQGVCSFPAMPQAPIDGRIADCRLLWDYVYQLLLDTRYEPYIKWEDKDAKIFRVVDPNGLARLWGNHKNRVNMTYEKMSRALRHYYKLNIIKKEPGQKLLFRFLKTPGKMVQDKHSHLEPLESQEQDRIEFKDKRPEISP
The settings on record: protein: recombinant; tags: N-terminal GST; dsDNA, one strand shown. Summed up:
as §1

Assay [16] concerns the target T11, ELF5 (Homo sapiens, UniProt Q9UKW6-2 1-255).
T11 sequence: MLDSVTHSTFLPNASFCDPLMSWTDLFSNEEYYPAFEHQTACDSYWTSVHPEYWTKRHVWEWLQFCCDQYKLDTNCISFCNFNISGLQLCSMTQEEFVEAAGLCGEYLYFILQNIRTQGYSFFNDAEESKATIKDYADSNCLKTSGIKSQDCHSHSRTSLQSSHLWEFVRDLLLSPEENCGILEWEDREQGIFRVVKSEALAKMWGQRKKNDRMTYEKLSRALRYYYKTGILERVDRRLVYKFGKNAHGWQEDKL
The note with it: protein: recombinant; tags: N-terminal GST; dsDNA, one strand shown. The gist of the method: as §1

Assay [17] deals with T12, ETV3 (Homo sapiens, UniProt P41162-2 1-143).
T12 sequence: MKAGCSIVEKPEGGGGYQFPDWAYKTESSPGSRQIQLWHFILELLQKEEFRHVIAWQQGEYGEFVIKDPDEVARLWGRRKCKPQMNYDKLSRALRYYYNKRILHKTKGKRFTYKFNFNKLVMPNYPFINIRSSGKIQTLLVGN
The note with it: protein: recombinant; tags: N-terminal GST; dsDNA, one strand shown. Summed up:
as §1

For assay [18], the target named is ETV6 (Homo sapiens, UniProt P41212 1-452). The note with it: protein: recombinant; tags: N-terminal GST; dsDNA, one strand shown. The gist of the method: as §1
Chain of ETV6 (P41212 whole entry): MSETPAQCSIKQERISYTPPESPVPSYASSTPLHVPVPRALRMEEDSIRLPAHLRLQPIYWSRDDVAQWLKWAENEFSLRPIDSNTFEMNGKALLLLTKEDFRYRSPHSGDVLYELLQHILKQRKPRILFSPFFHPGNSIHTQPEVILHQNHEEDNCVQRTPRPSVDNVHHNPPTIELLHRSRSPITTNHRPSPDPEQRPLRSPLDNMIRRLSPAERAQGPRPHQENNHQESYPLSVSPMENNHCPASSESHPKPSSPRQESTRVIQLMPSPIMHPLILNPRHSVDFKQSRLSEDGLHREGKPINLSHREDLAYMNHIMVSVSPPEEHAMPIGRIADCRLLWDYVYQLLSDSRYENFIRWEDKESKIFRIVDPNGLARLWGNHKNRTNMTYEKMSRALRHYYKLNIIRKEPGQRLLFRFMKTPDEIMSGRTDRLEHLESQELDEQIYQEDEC

Chain of ETV1 (P50549 whole entry): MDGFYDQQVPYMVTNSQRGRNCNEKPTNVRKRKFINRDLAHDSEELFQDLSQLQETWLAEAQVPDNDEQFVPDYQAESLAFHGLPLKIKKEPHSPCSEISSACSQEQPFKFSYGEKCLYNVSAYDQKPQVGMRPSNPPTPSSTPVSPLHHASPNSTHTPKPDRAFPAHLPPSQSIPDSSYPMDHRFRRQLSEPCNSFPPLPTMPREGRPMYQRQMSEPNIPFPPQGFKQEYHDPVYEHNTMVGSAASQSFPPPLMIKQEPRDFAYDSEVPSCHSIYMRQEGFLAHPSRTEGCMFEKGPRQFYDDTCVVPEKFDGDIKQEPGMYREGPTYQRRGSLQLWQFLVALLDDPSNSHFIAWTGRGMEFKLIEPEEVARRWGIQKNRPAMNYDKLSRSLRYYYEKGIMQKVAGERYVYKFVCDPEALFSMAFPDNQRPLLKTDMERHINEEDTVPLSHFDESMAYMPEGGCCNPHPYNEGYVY
Chain of CRX (O43186 whole entry): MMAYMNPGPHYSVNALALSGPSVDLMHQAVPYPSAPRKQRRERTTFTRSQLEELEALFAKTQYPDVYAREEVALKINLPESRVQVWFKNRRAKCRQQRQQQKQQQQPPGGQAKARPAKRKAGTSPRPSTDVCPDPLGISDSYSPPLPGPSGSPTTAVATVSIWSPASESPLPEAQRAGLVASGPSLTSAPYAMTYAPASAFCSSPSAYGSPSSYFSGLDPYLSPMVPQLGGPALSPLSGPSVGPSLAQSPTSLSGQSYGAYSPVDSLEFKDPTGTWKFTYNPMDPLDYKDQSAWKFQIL
Chain of HSF1 (Q00613 whole entry): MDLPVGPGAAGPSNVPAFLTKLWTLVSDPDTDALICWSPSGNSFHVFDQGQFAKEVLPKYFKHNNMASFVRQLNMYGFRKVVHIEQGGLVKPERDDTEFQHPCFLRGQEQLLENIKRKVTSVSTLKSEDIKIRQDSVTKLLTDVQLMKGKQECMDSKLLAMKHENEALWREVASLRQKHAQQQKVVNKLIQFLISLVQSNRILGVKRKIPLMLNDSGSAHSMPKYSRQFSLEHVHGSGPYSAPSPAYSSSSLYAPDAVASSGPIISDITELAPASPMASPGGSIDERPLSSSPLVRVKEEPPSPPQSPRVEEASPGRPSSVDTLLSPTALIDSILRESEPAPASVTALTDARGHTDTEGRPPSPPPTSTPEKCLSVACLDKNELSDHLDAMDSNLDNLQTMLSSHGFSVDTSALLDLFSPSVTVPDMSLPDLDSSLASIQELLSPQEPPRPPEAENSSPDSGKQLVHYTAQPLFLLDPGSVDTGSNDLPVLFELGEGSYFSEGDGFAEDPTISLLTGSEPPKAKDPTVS
Chain of ELF4 (Q99607 whole entry): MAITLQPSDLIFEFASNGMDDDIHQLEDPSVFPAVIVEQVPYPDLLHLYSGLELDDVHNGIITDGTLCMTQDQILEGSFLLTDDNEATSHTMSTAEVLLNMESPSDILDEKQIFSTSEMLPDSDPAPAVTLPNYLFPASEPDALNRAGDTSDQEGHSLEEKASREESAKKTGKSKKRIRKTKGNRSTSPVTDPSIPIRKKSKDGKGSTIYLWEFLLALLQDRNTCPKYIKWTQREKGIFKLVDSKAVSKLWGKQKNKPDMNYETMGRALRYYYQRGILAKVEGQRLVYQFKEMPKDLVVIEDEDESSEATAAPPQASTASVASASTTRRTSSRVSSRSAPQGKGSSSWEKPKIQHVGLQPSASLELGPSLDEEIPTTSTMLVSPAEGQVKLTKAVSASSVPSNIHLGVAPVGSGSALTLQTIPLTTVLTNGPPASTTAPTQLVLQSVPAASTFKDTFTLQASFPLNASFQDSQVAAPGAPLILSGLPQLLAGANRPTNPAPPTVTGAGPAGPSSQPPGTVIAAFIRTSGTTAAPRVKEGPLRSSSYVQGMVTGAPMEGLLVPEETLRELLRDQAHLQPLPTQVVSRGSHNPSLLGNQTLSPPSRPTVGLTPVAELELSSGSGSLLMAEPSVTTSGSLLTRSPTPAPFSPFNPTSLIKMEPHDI

Consider GGCTCA, for which the binding signal in [1] was 1.22 fold enrichment (6-mer frequency, TF over GST control); in [2] it was 1.22 fold enrichment (6-mer frequency, TF over GST control); in [3], 1.27 fold enrichment (6-mer frequency, TF over GST control); in assay [4], 1.28 fold enrichment (6-mer frequency, TF over GST control); in assay [5], 1.3 fold enrichment (6-mer frequency, TF over GST control); in [6], 1.15 fold enrichment (6-mer frequency, TF over GST control). Further, the binding signal in [7] was 1.13 fold enrichment (6-mer frequency, TF over GST control); in assay [8] it was 1.28 fold enrichment (6-mer frequency, TF over GST control); in [9] it was 1.53 fold enrichment (6-mer frequency, TF over GST control); in assay [10], 1.18 fold enrichment (6-mer frequency, TF over GST control); in assay [11], 1.3 fold enrichment (6-mer frequency, TF over GST control); in assay [12], 1.33 fold enrichment (6-mer frequency, TF over GST control). Besides, the binding signal in [13] is 1.19 fold enrichment (6-mer frequency, TF over GST control); in [14], 1.15 fold enrichment (6-mer frequency, TF over GST control); in assay [15] it was 1.15 fold enrichment (6-mer frequency, TF over GST control); in assay [16], 1.14 fold enrichment (6-mer frequency, TF over GST control); in assay [17], 1.23 fold enrichment (6-mer frequency, TF over GST control); in [18], 1.26 fold enrichment (6-mer frequency, TF over GST control).

Source of the values: article PMC7862700, “An all-to-all approach to the identification of sequence-specific readers for epigenetic DNA modifications on cytosine”.
